Bioassay records as filed in PubChem BioAssay.
Hits are enriched below; roughly 11% of the tested compounds scored in any of these assays.
Sfp PPTase inh: qHTS Assay for Inhibitors of Bacillus subtilis Sfp phosphopantetheinyl transferase (PPTase); 4'-phosphopantetheinyl transferase ffp (Bacillus subtilis), Q9F4F7; Biochemical Sfp PPTase activity, qHTS; Potency, µM, without a hit: largest response in the series, negative = inhibition, actives largely listed as inhibitors; actives 3.5% (n = 310,000);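 also: the enzyme is Sfp with the accession as filed and its product quenches rhodamine fluorescence; potency is read from the fitted curve at half-maximal effect; 0% = enzyme reaction without inhibitor and -100% = no enzyme wells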
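Step 1, compound plus 15 nM Sfp-PPTase, 15 min, room temperature. Step 2, add rhodamine-CoA (5 uM) and BHQ-2-YbbR (12.5 uM). Step 3, read 525/598 nm fluorescence at 0 and 30 min.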
FBPA coupling cs: qHTS Assay for Inhibitors of Fructose-1,6-bisphosphate Aldolase from Giardia Lamblia: Coupling assay counterscreen; actives 0.67% (n = 290,000); activity change, negative = inhibition, % at 58.2 µM, hits read low; coupling enzyme system counterscreen, AmpLite Red fluorescence; AID 2472, 2010; in the data active = activity change below about -30%
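Coupling enzymes only (glyceraldehyde-3-phosphate) + compound, at 57.5 uM final, 10 min RT; add substrate/coupling/AmpLite Red mix, 20 min RT; fluorescence ex 525/em 598 nm. Actives flag coupling-system interference.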
Tau ThT inhib: qHTS for Inhibitors of Tau Fibril Formation, Thioflavin T Binding | recombinant tau K18 P301L, heparin-induced fibrillization, ThT fluorescence | actives 2.1% (n = 270,000) | Microtubule-associated protein tau (Homo sapiens), P10636 | Potency, µM (doses to about 57.4 µM), without a hit: top-dose activity, negative = inhibition, actives largely listed as inhibitors | AID 1460, 2008; also: potency is read from the fitted curve at half-maximal effect; nearly all actives have a fitted effect of over 55% in size
Target sequence (P10636 561-689 P618L limits assumed): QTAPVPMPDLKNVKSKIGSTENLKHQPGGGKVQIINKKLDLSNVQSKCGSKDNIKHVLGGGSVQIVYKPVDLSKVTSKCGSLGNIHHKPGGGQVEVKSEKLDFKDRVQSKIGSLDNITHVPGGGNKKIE
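Heparin-induced (20 uM) aggregation of recombinant human K18 P301L tau, 15 uM unlabeled with 0.24 uM labeled, pH 7 acetate buffer, 6 hr at 37 C with compound. Fibrils quantified by 30 uM ThT fluorescence after 1 hr ambient incubation.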
G9a inh: qHTS Assay for Inhibitors of Histone Lysine Methyltransferase G9a; Histone-lysine N-methyltransferase EHMT2 (Homo sapiens), Q96KQ7; G9a H3K9 monomethylation, AlphaScreen, 2 h; Potency, µM (series often up to 102 µM), inactives show at the highest dose activity, negative = inhibition, actives largely listed as inhibitors; actives 8.8% (n = 350,000); AID 504332, 2011; also: potency is read from the fitted curve at half-maximal effect; nearly all actives have a fitted effect of over 75% in size
Target sequence (Q96KQ7 913-1193 limits assumed): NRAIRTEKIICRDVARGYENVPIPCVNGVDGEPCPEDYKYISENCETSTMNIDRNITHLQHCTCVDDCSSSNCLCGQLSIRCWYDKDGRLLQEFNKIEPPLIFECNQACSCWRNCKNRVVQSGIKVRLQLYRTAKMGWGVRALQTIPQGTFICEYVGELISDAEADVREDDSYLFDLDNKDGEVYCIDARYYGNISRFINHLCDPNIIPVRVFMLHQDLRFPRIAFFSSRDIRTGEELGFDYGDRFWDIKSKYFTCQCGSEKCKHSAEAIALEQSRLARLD
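Compounds were preincubated with 20 nM G9a for 15 min, after which biotinylated H3K9 peptide (500 nM) and SAM (20 uM) started a 2 h room-temperature reaction. Monomethylated product was quantified by antibody-based AlphaScreen chemiluminescence.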
Tau fluor cs: Counterscreen qHTS for Inhibitors of Tau Fibril Formation, Fluorescence Polarization; tau K18 P301L (four-repeat tau fragment) Alexa594 fluorescence, heparin fibrillization; Potency, µM (top dose mostly 57.7 µM), without a hit: top-dose activity change, negative = decrease; actives 0.93% (n = 280,000); also: potency is read from the fitted curve at half-maximal effect; nearly all actives have a fitted effect of over 55% in size
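Human K18 P301L tau (15 uM unlabeled plus 0.24 uM Alexa 594-labeled, final) in 100 mM sodium acetate pH 7 was mixed with compound and 20 uM heparin and incubated 6 hr at 37 C.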
Tau fibril FP: qHTS for Inhibitors of Tau Fibril Formation, Fluorescence Polarization | Potency, µM (top dose mostly 57.7 µM), without a hit: at the top dose activity, negative = inhibition, usual class: inhibitors | K18 P301L tau heparin fibrillization, Alexa594 FP, 6 h | Microtubule-associated protein tau (Homo sapiens), P10636 | actives 0.39% (n = 280,000); also: potency is read from the fitted curve at half-maximal effect; nearly all actives have a fitted effect of over 55% in size
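FP of Alexa 594-tau after heparin (20 uM) induction. Substrate: human K18 P301L, 15 uM unlabeled, 0.24 uM labeled. Buffer 100 mM sodium acetate pH 7. 6 hr, 37 C.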
The depositor's hits bear a star; ? = inconclusive; nt = no result shown; ! = not active in a repeat; [ ] = another dose, or the depositor's remark. Unless noted, calls follow the shape of the dose curve; as a rule, active = well fitted curve in the direction sought with a large enough effect; inconclusive = small, poorly fitted or top-dose-only effect, or another doubt; inactive = no such curve, though single readings can be large; an effect the other way counts as inactive or inconclusive. Unless noted, % is scaled to controls: 0 for no effect and ±100 for the full control effect.

SMILES	Sfp PPTase inh	FBPA coupling cs	Tau ThT inhib	G9a inh	Tau fluor cs	Tau fibril FP
Cc1ccc(N(CC(O)Cn2c3ccccc3c3ccccc32)S(C)(=O)=O)cc1 (centres undefined)	2%	-2	-13%	17%[12.7 µM]	?	-6%
COc1ccc2c(c1)O[C@H](c1ccc3c(c1)OCO3)[C@@H](OC(=O)Nc1ccc(OC(F)F)cc1)C2=O	-5%	-6	-1%	nt	-22%	1%
Clc1ccc(-c2csc(Nc3ccccc3)[n+]2Cc2ccco2)c(Cl)c1	?	-3	?	32µM*	?	-4%
CC/C=C/[C@@H](c1ccccc1)[C@H](C)C(O)CC(=O)SC(C)(C)C (some centres undefined)	11%	1	nt	nt	nt	nt
O=C(Oc1ccc(Br)cc1C(=S)N1CCCC1)c1ccccc1F	45µM*	0	?	8.9µM*	-22%	-12%
CC(=O)/C(N=Nc1ccc2c(c1)OCCO2)=C(\C)O	1%	2	10µM*	-45%	-14%	0%
C/C(C/C(C)=C1/SC(=S)NC1=O)=C1\SC(=S)NC1=O	79µM*	11	16µM*	28µM*	-25%	-1%
Cc1c(C#N)c(NC(=O)CCl)n(Cc2ccc(F)cc2)c1C	-17%	0	?	?	-7%	2%
O=C(O)C1(S(=O)(=O)CCC(F)=C(F)F)CC1	2%	0	4%	?	0%	1%
O=C(COC(=O)c1c[nH]c2ccccc12)Nc1ccc([N+](=O)[O-])cc1	nt	nt	nt	12%[12.7 µM]	nt	nt
O=C(/C=C/c1ccco1)c1ccc(O)cc1	22µM*	2	?	?	-14%	-10%
CCN(c1ccc(NC(=O)COC(=O)c2cccs2)cc1)C(C)C	-6%	2	-21%	11µM*	?	14%
Oc1c(Br)cc(Br)cc1CNc1ccccn1	8%	-7	-17%	16%[12.7 µM]	?	?
COC(=O)c1cc(O)cc(OC)c1Oc1cc(C)cc(O)c1C(=O)O	56µM*	-13	?	?	-17%	-10%
CCOC(=O)c1ccc(NC(=S)Nc2cccc(C)n2)cc1	-10%	4	-8%	-8%[59 µM]	-5%	-6%
CCCCn1c(-c2c(Cl)c(C)nn2C)n[nH]c1=S	-9%	3	5%	8.9µM*	-2%	0%
COc1cc(O)c(C(=O)/C=C/c2ccc(O)c(OC)c2)c(OC)c1	-38%	1	1.8µM*	?	-29%	1%
c1ccc(CNc2nc(NCc3ccccc3)c3ccccc3n2)cc1	14µM*	-1	?	?	?	-13%
C/C(=N\Nc1ccc([N+](=O)[O-])cc1[N+](=O)[O-])c1ccc(-n2nncc2C(C)(C)C)cc1	-10%	5	?	7.1µM*	?	5%
N#Cc1nc(-c2ccc(COc3ccccc3)o2)oc1NCc1cccnc1	nt	nt	?	13µM*	?	?
Cc1c(Cl)ccc2c1NC(=O)C21NC(CCC(N)=O)[C@H]2C(=O)N(c3ccc(Cl)cc3)C(=O)[C@H]21 (some centres undefined)	-15%	-4	-19%	40µM*	-9%	7%
CCn1c2ccccc2c2cc(N)ccc21	-22%	-9	?	5.6µM*	?	16%
COc1ccc(/C=C2/SC(=S)N(CCC(=O)O)C2=O)cc1	8%	17	?	-12%	-12%	-1%
CCNc1ccc(S(=O)(=O)N(C)C)cc1NCC(=O)Nc1ccc(F)c(Cl)c1	-2%	-3	-7%	50µM*	?	17%
Cc1cccc(N2CC(c3nc4ccc(C)cc4[nH]3)CC2=O)c1 (centres undefined)	nt	nt	-3%	9%[59 µM]	-7%	4%
SMILES	Sfp PPTase inh	FBPA coupling cs	Tau ThT inhib	G9a inh	Tau fluor cs	Tau fibril FP
COc1ccccc1-c1n[nH]c(=S)n1Cc1ccccc1	10%	1	nt	3.2µM*	nt	nt
COCCNC(=S)Nc1ccc2nc(N3CCCC3)cc(C)c2c1	-19%	-3	-11%	71µM*	-4%	1%
COC(=O)c1c(-c2cccc(C)c2)csc1N	-28%	-6	-11%	?	-25%	15%
Cc1cccc(C(C)C)c1NC(=O)c1ccc2c(c1)CCCN2S(C)(=O)=O	nt	nt	-4%	10%[59 µM]	-10%	-6%
O=CN1CCN(S(=O)(=O)c2ccc(S(=O)(=O)NC3CCCCC3)cc2)CC1	-4%	3	nt	45µM*	nt	nt
COc1cc(NC(=O)c2ccco2)c(OC)cc1NC(=O)CSc1ncc(-c2ccc(F)cc2)[nH]1	?	1	-8%	-27%[59 µM]	?	-6%
CCOC(=O)c1c(O)c2ccccc2oc1=O	12%	-1	-7%	-29%	-9%	-3%
O=C(CN1CC(=O)Oc2ccccc21)OCC(=O)c1ccc(F)cc1	50µM*	-10	-16%	?	-16%	-11%
Cc1ccc2nc(-c3ccccc3)c(CC(=O)O)c(C(=O)O)c2c1	10%	0	-12%	45µM*	-11%	0%
COc1cccc(N2CC(C(=O)Nc3nnc(SCC(=O)Nc4cc(C)on4)s3)CC2=O)c1 (centres undefined)	-7%	0	1%	-46%	-6%	-9%
O=C(COC(=O)C1CCN(S(=O)(=O)c2cccs2)CC1)c1cc2ccccc2o1	8%	2	?	8.9µM*	?	3%
COc1ccc(NC(=O)c2sc3nc(N4CCCC4)c4c(c3c2N)CC(C)(C)OC4)c(OC)c1	?	5	nt	3%	nt	nt
Cn1c(=O)c2[nH]c(=O)cnc2n(C)c1=S	18µM*	-1	?	50µM*	-5%	-5%
COc1cc([N+](=O)[O-])ccc1NC(=O)C[n+]1cccc(C(C)=O)c1	-12%	-2	-17%	-39%	-6%	2%
CCOc1ccccc1NC(=O)c1ccc2c(Cl)c3c(nc2c1)CCC3	nt	nt	-8%	-12%[59 µM]	-8%	-5%
O=S(=O)(O)c1ccc(N=Nc2ccccc2)cc1	14%	15	-15%	?	-11%	10%
Oc1cccc(/C=N/Nc2cccc3cccnc23)c1	45µM*	0	14µM*	35µM*	16µM*[quencher]	?
